SNCA viab count – reduces viability of HEK-293 SNCA reporter cells; Potency, µM (series often up to 57.1 µM), inactives show at the highest dose activity change, negative = cytotoxicity, usual class: cytotoxic; HEK-293-SNCA-luc viability, GF-AFC fluorescence, 24 h; 0.12% of 150,000 active;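 further: potency means the concentration at half of the fitted maximal effect; 0% = DMSO-treated cells and -100% = medium-only wells without cells; nearly all actives have a fitted effect of over 30% in size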
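Cytotoxicity counterscreen: after 24 h compound treatment of genome-edited SNCA-luciferase HEK-293 cells, live-cell protease substrate GF-AFC read by fluorescence after 30 min; activity scaled between DMSO (0%) and medium-only (-100%), curves Hill-fitted.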
IP6K1 inhibitor – IP6K1 kinase inhibition. activity change, % (series mostly up to about 58 µM). IP6K1 kinase, ADP-Glo luminescence, 2 h; stronger effect = lower value. Q92551. 0.81% of 140,000 active. AID 1645851; in the data active means activity change below about -25%; further: on the % scale 0 is the no-effect control and ±100 the full control effect
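ADP-Glo luminescence measures ADP made by human IP6K1 during a 2 h RT reaction with ATP/IP6 (mix at 1.3 mM/130 uM); top library doses 57.5 and 19.1 uM final.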
KDM5B inhibitor – KDM5B demethylase inhibition; Q9UGL1; KDM5B demethylase, FDH-coupled NADH fluorescence (FDH is formaldehyde dehydrogenase); Potency, µM (series often up to 57.7 µM), most hits filed as inhibitors; 2.6% of 220,000 active; AID 1347165; further: potency means the concentration at half of the fitted maximal effect; 0% is about no effect; nearly all actives have a fitted effect of over 70% in size
Target sequence (Q9UGL1 whole entry, looked up): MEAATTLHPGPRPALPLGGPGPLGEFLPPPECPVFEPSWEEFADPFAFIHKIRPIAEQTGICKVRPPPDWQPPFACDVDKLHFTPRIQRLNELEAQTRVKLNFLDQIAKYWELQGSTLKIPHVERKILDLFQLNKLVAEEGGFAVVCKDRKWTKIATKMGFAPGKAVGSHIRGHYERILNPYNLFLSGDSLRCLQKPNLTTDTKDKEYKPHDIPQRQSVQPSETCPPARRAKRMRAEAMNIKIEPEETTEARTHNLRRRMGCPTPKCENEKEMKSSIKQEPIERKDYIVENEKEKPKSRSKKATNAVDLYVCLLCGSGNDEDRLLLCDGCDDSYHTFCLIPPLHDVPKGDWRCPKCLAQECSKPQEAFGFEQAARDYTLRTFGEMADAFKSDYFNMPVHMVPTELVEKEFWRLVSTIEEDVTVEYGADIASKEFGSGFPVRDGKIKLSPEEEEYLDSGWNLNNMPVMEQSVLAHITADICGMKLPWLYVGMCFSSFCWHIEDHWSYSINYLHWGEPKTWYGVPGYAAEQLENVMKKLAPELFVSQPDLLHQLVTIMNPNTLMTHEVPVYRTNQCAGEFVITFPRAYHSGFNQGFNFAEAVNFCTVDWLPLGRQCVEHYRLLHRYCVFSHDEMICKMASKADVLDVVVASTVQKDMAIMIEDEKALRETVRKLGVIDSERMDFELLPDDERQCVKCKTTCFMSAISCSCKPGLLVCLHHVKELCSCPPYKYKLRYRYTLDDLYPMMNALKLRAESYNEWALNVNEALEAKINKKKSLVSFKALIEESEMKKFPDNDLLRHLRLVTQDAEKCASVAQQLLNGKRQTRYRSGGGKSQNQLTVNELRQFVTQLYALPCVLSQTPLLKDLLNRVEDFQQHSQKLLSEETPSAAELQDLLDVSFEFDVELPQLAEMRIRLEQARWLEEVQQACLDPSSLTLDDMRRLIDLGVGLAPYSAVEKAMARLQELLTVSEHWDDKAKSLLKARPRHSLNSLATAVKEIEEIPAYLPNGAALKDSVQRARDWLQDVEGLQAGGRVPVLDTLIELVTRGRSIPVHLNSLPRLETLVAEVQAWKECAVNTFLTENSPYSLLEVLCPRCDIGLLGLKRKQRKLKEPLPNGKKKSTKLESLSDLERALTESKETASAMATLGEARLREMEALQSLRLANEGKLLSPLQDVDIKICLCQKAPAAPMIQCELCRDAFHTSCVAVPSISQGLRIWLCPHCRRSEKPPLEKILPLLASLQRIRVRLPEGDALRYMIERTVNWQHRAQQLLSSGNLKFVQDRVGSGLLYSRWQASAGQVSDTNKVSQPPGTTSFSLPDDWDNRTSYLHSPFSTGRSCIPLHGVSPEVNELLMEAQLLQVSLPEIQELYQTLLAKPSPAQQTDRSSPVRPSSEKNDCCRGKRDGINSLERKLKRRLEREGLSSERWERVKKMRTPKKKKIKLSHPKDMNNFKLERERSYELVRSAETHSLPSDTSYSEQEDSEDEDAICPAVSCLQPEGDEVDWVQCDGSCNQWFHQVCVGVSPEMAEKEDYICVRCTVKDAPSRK
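Measured: NADH fluorescence change, 30 min, RT. System: KDM5BΔAP 200 nM final, H3K4me3 peptide, α-KG, Fe(II), ascorbate, NAD⁺ plus FDH, pH 7.5 HEPES. Compounds: titrated, 10 min pre-incubation with enzyme.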
SNCA expr inhib – inhibitors of alpha-synuclein (SNCA) gene expression | HEK-293 SNCA-luciferase knock-in, luminescence, 24 h | AID 1671194 | 0.17% of 140,000 active | Potency, µM (series often up to 57.2 µM), for inactives: top-dose activity change, negative = inhibition, usual class: inhibitors;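 further: potency means the concentration at half of the fitted maximal effect; plate controls were DMSO cells for no effect and cell-free wells for full effect; nearly all actives have a fitted effect of over 45% in size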
* hit, by the source's call; i = inactive; ? = inconclusive; . = not tested or not shown; [ ] = remark or other dose. Only some compounds are listed: those with a hit (about 3% of all), similar ones and a draw of the others. Unless noted, the call rests on the fitted dose curve; in most records, active means well fitted curve in the direction sought with a large enough effect; inconclusive means small, poorly fitted or top-dose-only effect, or another doubt; inactive means no such curve, though single readings can be large; an effect the other way counts as inactive or inconclusive.

SMILES | SNCA viab count | IP6K1 inhibitor | KDM5B inhibitor | SNCA expr inhib
CC1(C(=O)N2CCC(c3ccccc3)CC2)COCc2cnc(Nc3ccccc3)nc21 (stereo not given) | ? | -1.5 | ? | ?
O=C(c1cccc2[nH]ccc12)N1CCC(N2C(=O)C3(CCCCC3)C2c2ccncc2)CC1 (stereo not given) | 4.5%[12.5 µM] | 0.0 | 22.4µM* | ?
COc1ccc(CN2CCNC(=O)C2CC(=O)NCc2ccco2)c(F)c1 (stereo not given) | 1.7% | 4.3 | 10µM* | 7.8%
COc1ccc(-c2noc([C@@H]3Cc4nc[nH]c4CN3Cc3cccs3)n2)cc1 | -21.5%[87.6 µM] | -16.0 | ? | ?
COc1ccccc1-c1cccc(CN2CCCC(C(=O)N3CCN(c4ncccn4)CC3)C2)c1 (stereo not given) | -3.2% | -1.1 | . | -10.1%
CN(C(=O)c1ccc2c(c1)NC(C)(COCC1CC1)CO2)c1ccccc1 (stereo not given) | -2.8%[87.6 µM] | -11.2 | i | -16.1%[87.6 µM]
Cc1c(-c2ccccc2F)[nH]c2ccc(CNC(=O)C3CCCN(C(N)=O)C3)cc12 (stereo not given) | -13.5% | 25.6 | 28.2µM* | 5.1%
CC(=O)Nc1ccc(CN2CCC3(CC2)CC(=O)c2ccccc2O3)cc1 | -4.2% | 1.4 | 22.4µM* | 40.1%
COc1ccccc1C(=O)N[C@@H]1CN(Cc2ccncc2)C[C@H]1CN(C)C | -15.2% | 25.8 | 22.4µM* | -9.4%
CC(c1cccs1)N(C)CC(O)COc1ccc(-c2ccccc2)cc1 (stereo not given) | . | . | i | .
c1ccc(-c2cc3c(ccn3Cc3ccncc3)c(N3CCOCC3)n2)cc1 | -5.5%[87.6 µM] | -8.3 | 7.94µM* | ?
Cc1noc(-c2cccn3c(CNC(=O)c4ccoc4)nnc23)n1 | -0.6% | 5.5 | 28.2µM* | -11.5%
CC(NC(=O)CCC(=O)c1ccc(F)cc1)C(=O)N1CCN(c2ccccn2)CC1 (stereo not given) | -9.3% | 1.4 | ? | -3.3%
N#Cc1ccc(CNC(=O)[C@@H]2Cc3nc[nH]c3CN2C(=O)NC2CCCCC2)cc1 | -9.0%[87.6 µM] | 6.3 | i | -17.0%[87.6 µM]
C=C(C)[C@@H]1CCC2(C(=O)OC)CC[C@]3(C)C(CCC4[C@@]5(C)C/C(=C\c6ccccc6)C(=O)C(C)(C)C5CC[C@]43C)C12 (stereo not given in full) | . | . | i | .
O=C(NC1CCN(c2ccc3nnc(C4CC4)n3n2)CC1)C1CCCCC1 | . | 3.1 | . | .
O=C1NCCCc2[nH]c(-c3cc(-c4cccc(F)c4)no3)nc21 | 2.0% | 12.9 | ? | 15.8%
COc1ccc(-c2noc(-c3nnn4c3COC(c3ccc(F)cc3)C4)n2)cc1OC (stereo not given) | 0.9% | -13.6 | 22.4µM* | -3.2%
CN(Cc1ccccc1)Cc1nnc2cc(-c3nc(-c4ccccc4)no3)ccn12 | -5.2% | 19.1 | 28.2µM* | 44.5%
N#Cc1cccc(-c2cn3c(n2)N(C(=O)Cc2cccs2)CCC3)c1 | 3.3% | 11.4 | 25.1µM* | -20.6%
CC1(CNc2ccccc2)COc2ccc(C(=O)NCCOc3ccccc3)cc2N1 (stereo not given) | -26.5%[87.6 µM] | -12.3 | 28.2µM* | -2.1%[87.6 µM]
COc1cc(-c2onc(C)c2C(=O)NC2Cc3ccccc3C2)cc(OC)c1OC | -4.6% | 15.9 | 31.6µM* | 5.2%
CC1=C/C(=N\NC(=S)Nc2ccccc2C)CC1 | . | . | i | .
COc1ccc(C(=O)N[C@@H]2CN(c3ccccn3)C[C@H]2CN(C)C)c(OC)c1 | -15.0% | 23.4 | 28.2µM* | 0.9%
Cn1ncc2c(C(=O)NCc3cccnc3)cc(-c3ccc(Cl)nc3)nc21 | -10.2% | -5.2 | 44.7µM* | 14.6%
O=C(c1cccc(F)c1)N1CCN(c2nnc3ccc(Cl)cn23)CC1 | -0.7% | 17.7 | 14.1µM* | 2.8%
CC1(C)[C@H](Cc2cc(CC3CCCCC3)on2)C[C@@H]1NS(C)(=O)=O | -8.0%[87.6 µM] | -14.1 | ? | 21.7%[87.6 µM]
Cc1nnnn1Cc1ccc(C(=O)N2CCc3nc(-c4cn[nH]c4)[nH]c3C2)cc1 | 8.6% | 4.6 | i | -4.4%
COCCN=C1Nc2ncccc2NC12CCCN(C(=O)c1cccc(OC)c1)C2 (stereo not given) | 2.8% | 3.3 | 31.6µM* | -5.1%
Cc1cc(SCC(=O)NC2CCS(=O)(=O)C2)nc2c(C)cccc12 (stereo not given) | . | . | i | .
